Values joined by “and” are separate entries in the source; they are usually repeats but may differ in a detail not shown here. Identical values can stand only once. More than one record can exist for a structure, and the calls need not agree. Active and inactive are the calls of the source. How the source made its calls: active means hit-call score of the fitted dose curve at least 0.9, where 1 is the maximum; inactive means score below 0.9.
Legend:
Details in all cases: mRNA level, 48 h; actives raise or lower the signal
CYP2C8 (gene 1558) = assay: LTEA_HepaRG_CYP2C8: Life Technologies and Expression Analysis (LTEA) Assay for CYP2C8 using HepaRG (AID 2283483)
Summary of the method: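 This is a transcriptional endpoint in HepaRG cultures: 48 h exposure, highest concentration 100 uM. CYP2C8 mRNA is quantified by TaqMan qRT-PCR.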

CYP2C9 (gene 1559) = assay: LTEA_HepaRG_CYP2C9: Life Technologies and Expression Analysis (LTEA) Assay for CYP2C9 using HepaRG (AID 2283484)
Summary of the method: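 Eight-point concentration-response (highest 100 uM, half-log dilutions) in HepaRG cells for 48 h; CYP2C9 expression by qRT-PCR normalized to ACTB, GAPDH, POLR2A. Bidirectional fit, DMSO baseline.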

CYP2E1 (gene 1571) = assay: LTEA_HepaRG_CYP2E1: Life Technologies and Expression Analysis (LTEA) Assay for CYP2E1 using HepaRG (AID 2283485)
Summary of the method: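 CYP2E1 transcript was measured by TaqMan qRT-PCR in human HepaRG cultures after 48 h chemical exposure (top 100 uM, half-log steps, 0.5% DMSO vehicle). Housekeeping-gene normalization; gain or loss fitted relative to DMSO baseline.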

CYP4A11 (gene 1579) = assay: LTEA_HepaRG_CYP4A11: Life Technologies and Expression Analysis (LTEA) Assay for CYP4A11 using HepaRG (AID 2283486)
Summary of the method: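 Readout is CYP4A11 mRNA induction or suppression (qRT-PCR, ACTB/GAPDH/POLR2A normalization) in human HepaRG cells after 48 h chemical treatment, concentrations to 100 uM in 0.5% DMSO, fitted bidirectionally against vehicle.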

[1] = read-out: Cytochrome P450 3A4 (Homo sapiens) (UniProt P08684); assay: LTEA_HepaRG_CYP3A4: Life Technologies and Expression Analysis (LTEA) Assay for CYP3A4 using HepaRG (AID 2283487)
Summary of the method: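 Differentiated HepaRG cells in serum-free induction medium exposed in duplicate for 48 h to 8 half-log concentrations up to 100 uM in 0.5% DMSO. CYP3A4 mRNA measured by qRT-PCR normalized to ACTB, GAPDH and POLR2A; bidirectional fit versus DMSO.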

[2] = read-out: DNA damage-inducible transcript 3 (DDIT3), DDIT3 (gene 1649); assay: LTEA_HepaRG_DDIT3: Life Technologies and Expression Analysis (LTEA) Assay for DNA damage-inducible transcript 3 (DDIT3) using HepaRG (AID 2283488)
Summary of the method: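 qRT-PCR readout (Fluidigm TaqMan), housekeeping-normalized to ACTB, GAPDH, POLR2A. HepaRG cells, 48 h exposure, 8-point half-log series from 100 uM in 0.5% DMSO, duplicates. Gain or loss of signal fitted against DMSO baseline.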

[3] = read-out: Pro-epidermal growth factor (Homo sapiens) (UniProt P01133); assay: LTEA_HepaRG_EGF: Life Technologies and Expression Analysis (LTEA) Assay for Epidermal growth factor (EGF) using HepaRG (AID 2283489)
Summary of the method: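 EGF expression changes in human HepaRG cells are scored by bidirectional fitting relative to 0.5% DMSO controls. Chemicals are tested at eight half-log concentrations up to 100 uM for 48 h in serum-free induction medium.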

[4] = read-out: Early growth response protein 1 (EGR1) transcription factor, EGR1 (gene 1958); assay: LTEA_HepaRG_EGR1: Life Technologies and Expression Analysis (LTEA) Assay for Early growth response protein 1 (EGR1) transcription factor using HepaRG (AID 2283490)
Summary of the method: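 EGR1 expression change in human HepaRG after 48 h chemical exposure, assessed by housekeeping-normalized qRT-PCR; concentration-response up to 100 uM, fitted in both directions against DMSO controls.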

[5] = read-out: Ezrin (EZR), EZR (gene 7430); assay: LTEA_HepaRG_EZR: Life Technologies and Expression Analysis (LTEA) Assay for Ezrin (EZR) using HepaRG (AID 2283491)
Summary of the method: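 Differentiated human HepaRG cells, 48 h after plating, were exposed in serum-free induction medium for 48 hours to eight half-log concentrations up to 100 uM in 0.5% DMSO. EZR mRNA was measured by TaqMan qRT-PCR, normalized to ACTB, GAPDH and POLR2A, and fitted bidirectionally against DMSO.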

[6] = read-out: Cytochrome P450 3A7 (Homo sapiens) (UniProt P24462); assay: LTEA_HepaRG_CYP3A7: Life Technologies and Expression Analysis (LTEA) Assay for CYP3A7 using HepaRG (AID 2283492)
Summary of the method: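 Cells were thawed, plated, cultured 48 h, then treated for a further 48 h with chemicals (eight-point half-log series from 100 uM, 0.5% DMSO). RNA was isolated and CYP3A7 expression quantified by qRT-PCR normalised to ACTB, GAPDH and POLR2A.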

Sequence of Cytochrome P450 3A7 (Homo sapiens) (P24462 whole entry, looked up): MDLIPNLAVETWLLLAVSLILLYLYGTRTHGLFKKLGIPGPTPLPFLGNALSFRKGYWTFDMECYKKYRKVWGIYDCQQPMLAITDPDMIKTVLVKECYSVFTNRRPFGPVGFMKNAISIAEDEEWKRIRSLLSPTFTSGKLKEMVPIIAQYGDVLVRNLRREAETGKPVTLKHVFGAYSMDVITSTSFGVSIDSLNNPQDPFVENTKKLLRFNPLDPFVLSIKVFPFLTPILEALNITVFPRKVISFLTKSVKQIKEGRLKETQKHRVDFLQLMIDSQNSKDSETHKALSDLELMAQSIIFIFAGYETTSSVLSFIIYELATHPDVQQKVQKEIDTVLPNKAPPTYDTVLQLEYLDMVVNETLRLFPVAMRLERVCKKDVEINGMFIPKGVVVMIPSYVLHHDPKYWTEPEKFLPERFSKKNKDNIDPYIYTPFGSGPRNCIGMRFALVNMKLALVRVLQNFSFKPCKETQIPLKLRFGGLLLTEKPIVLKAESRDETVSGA
Sequence of Cytochrome P450 3A4 (Homo sapiens) (P08684 whole entry, looked up): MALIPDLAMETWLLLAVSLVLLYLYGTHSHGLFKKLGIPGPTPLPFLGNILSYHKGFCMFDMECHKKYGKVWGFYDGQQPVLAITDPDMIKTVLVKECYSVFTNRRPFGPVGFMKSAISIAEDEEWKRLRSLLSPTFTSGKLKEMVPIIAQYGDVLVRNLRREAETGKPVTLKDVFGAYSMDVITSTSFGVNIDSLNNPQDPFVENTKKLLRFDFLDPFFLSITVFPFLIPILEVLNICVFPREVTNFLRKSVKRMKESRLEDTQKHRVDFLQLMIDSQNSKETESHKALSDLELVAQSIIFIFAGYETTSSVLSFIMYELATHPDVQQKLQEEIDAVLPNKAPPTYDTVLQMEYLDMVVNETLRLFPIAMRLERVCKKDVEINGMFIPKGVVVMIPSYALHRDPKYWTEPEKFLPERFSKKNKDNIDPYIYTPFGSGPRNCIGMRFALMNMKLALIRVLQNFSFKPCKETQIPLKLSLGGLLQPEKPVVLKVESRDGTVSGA

SMILES | outcome (CYP2C8 (gene 1558)) | outcome (CYP2C9 (gene 1559)) | outcome (CYP2E1 (gene 1571)) | outcome (CYP4A11 (gene 1579)) | outcome [1] | outcome [2] | outcome [3] | outcome [4] | outcome [5] | outcome [6] | AC50 (CYP2C8 (gene 1558)) | AC50 (CYP2C9 (gene 1559)) | AC50 (CYP2E1 (gene 1571)) | AC50 (CYP4A11 (gene 1579)) | AC50 [1] | AC50 [3] | AC50 [4] | AC50 [6] | AC50 [2]
ClCC(Cl)CCl | inactive | inactive | inactive | inactive | inactive | inactive | inactive | inactive | inactive | inactive |  |  |  |  |  |  |  |  | 
Cc1ccccc1N | inactive | inactive | inactive | inactive | inactive | inactive | inactive | inactive | inactive | inactive |  |  |  |  |  |  |  |  | 
C=CC(=O)OCCCCCC(C)C | inactive | inactive | inactive | inactive | inactive | inactive | inactive | inactive | inactive | inactive |  |  |  |  |  |  |  |  | 
CC(C)(C)c1cc(O)ccc1O | inactive | inactive | inactive | inactive | inactive | inactive | inactive | inactive | inactive | inactive |  |  |  |  |  |  |  |  | 
Oc1cccc2cccnc12 | inactive |  | inactive | inactive | inactive | inactive | inactive | inactive | inactive | inactive |  |  |  |  |  |  |  |  | 
CC(C)(c1ccccc1)c1ccc(O)c(C(C)(C)c2ccccc2)c1 |  |  |  |  |  | inactive |  |  | inactive |  | 85 µM (active) | 85.4 µM (active) | 62.4 µM (active) | 73.4 µM (active) | 12.3 µM (active) | 29.4 µM (active) | 72.1 µM (active) | 80.8 µM (active) | 
CCC(=O)C(CC(C)N(C)C)(c1ccccc1)c1ccccc1 (stereo not given) | inactive | inactive |  | inactive |  |  | inactive | inactive | inactive |  |  |  | 36.2 µM (active) |  |  |  |  |  | 36.2 µM (active)
CN(C)N=O | inactive | inactive | inactive | inactive | inactive | inactive | inactive | inactive | inactive | inactive |  |  |  |  |  |  |  |  | 
C[C@]12CCC(=O)C[C@@H]1CC[C@@H]1[C@@H]2CC[C@]2(C)[C@@H](O)CC[C@@H]12 | inactive | inactive |  |  | inactive | inactive | inactive | inactive | inactive | inactive |  |  | 50 µM (active) | 23.9 µM (active) |  |  |  |  | 
COc1cc(-c2ccc(N)c(OC)c2)ccc1N | inactive | inactive |  |  | inactive | inactive | inactive | inactive | inactive | inactive |  | 77.4 µM (active) | 38.1 µM (active) and 24.1 µM (active) | 62.6 µM (active) and 50 µM (active) | 19.9 µM (active) | 13.3 µM (active) |  | 82.9 µM (active) | 80.3 µM (active)
CCCCCCCCc1ccc(O)cc1 | inactive | inactive | inactive |  | inactive | inactive |  | inactive | inactive | inactive |  |  |  | 65.8 µM (active) |  |  |  |  | 
NC(=O)O | inactive | inactive | inactive | inactive | inactive | inactive | inactive | inactive | inactive | inactive |  |  |  |  |  |  |  |  | 
CC(C)(OO)c1ccccc1 | inactive | inactive | inactive | inactive | inactive | inactive | inactive | inactive | inactive | inactive |  |  |  |  |  |  |  |  | 
CCOP(=S)(OCC)SCSP(=S)(OCC)OCC |  | inactive |  | inactive |  | inactive | inactive | inactive | inactive |  | 0.121 µM (active) |  | 19.2 µM (active) |  | 12.5 µM (active) |  |  | 50 µM (active) | 
CC(=O)[O][Hg][c]1ccccc1 |  |  |  | inactive |  | inactive |  |  | inactive |  | 5 µM (active) | 0.862 µM (active) | 13.2 µM (active) |  | 3.76 µM (active) |  | 26.9 µM (active) | 5 µM (active) | 
